# Screening results from PubChem.
# Gal4-VP16 FLuc: Gal4-VP16 reporter inhibition counter-screen | Drosophila S2 Gal4-VP16 UAS-luciferase, luminescence, 20 h | Potency, µM (top dose mostly 53.6 µM), for the others: at the highest dose activity, negative = inhibition, most hits filed as inhibitors | 3.5% of 310,000 active | AID 2546;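 also: Gal4-VP16 expression switched on by copper sulfate through the metallothionein promoter; potency is read from the fitted curve at half-maximal effect; nearly all actives have a fitted effect of over 50% in size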
# RORgamma inh: ROR gamma (mouse) transcription inhibition. P51450. AID 2551. 5.4% of 310,000 active. Potency, µM (titrated, usually from 53.6 µM), without a hit: at the top dose activity change, negative = inhibition, most hits filed as inhibitors. Drosophila S2 Gal4-RORgamma UAS-luciferase reporter, 20 h; also: potency is read from the fitted curve at half-maximal effect; nearly all actives have a fitted effect of over 60% in size
#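 Schneider cells (Drosophila), stable Gal4 DBD–ROR gamma + UAS-luc; 1 hr cmpd preincubation; Cu2+ induction 700 uM final; 20 hr ambient; luminescence.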
# ELG1 repair inh: inhibitors of ELG1-dependent DNA repair in HEK293T cells; 2.3% of 330,000 active; HEK293T ELG1-luciferase reporter, luminescence, 16 h; DNA damage induced by 5-fluorouridine; Potency, µM (highest dose often 46.1 µM), for inactives: top-dose activity change, negative = inhibition, most hits filed as inhibitors; also: potency is read from the fitted curve at half-maximal effect; nearly all actives have a fitted effect of over 55% in size
#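 DMSO vehicle served as the neutral condition. Each well held 2,000 cells given 5-fluorouridine plus compound; after 16 hr at 37 °C/5% CO2, ONE-Glo was added and luciferase measured 30 min later.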
# B2AR arrestin: beta2AR (human) beta-arrestin recruitment activity; 0.02% of 330,000 active; Potency, µM (doses to about 46.1 µM), for inactives: at the highest dose activation, actives largely listed as activators; beta-arrestin recruitment to beta2AR, cell-based reporter;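 also: potency is read from the fitted curve at half-maximal effect; 0% = DMSO controls and full agonism = EC100 isoproterenol or metaproterenol; nearly all actives have a fitted effect of over 65% in size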
# TSHR antagonist: human thyrotropin receptor antagonism; 0.2% of 330,000 active; P16473; activity change, negative = inhibition, % at 11.5 µM; TSHR-expressing cells, TSH-stimulated cAMP HTRF, 2 h; stronger effect = lower value;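 active = activity change below a set negative limit, meaning inhibition stronger than a set level, cut at about -70% in these data; inconclusive = activity change between two set negative limits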
# Target sequence (P16473 whole entry, looked up): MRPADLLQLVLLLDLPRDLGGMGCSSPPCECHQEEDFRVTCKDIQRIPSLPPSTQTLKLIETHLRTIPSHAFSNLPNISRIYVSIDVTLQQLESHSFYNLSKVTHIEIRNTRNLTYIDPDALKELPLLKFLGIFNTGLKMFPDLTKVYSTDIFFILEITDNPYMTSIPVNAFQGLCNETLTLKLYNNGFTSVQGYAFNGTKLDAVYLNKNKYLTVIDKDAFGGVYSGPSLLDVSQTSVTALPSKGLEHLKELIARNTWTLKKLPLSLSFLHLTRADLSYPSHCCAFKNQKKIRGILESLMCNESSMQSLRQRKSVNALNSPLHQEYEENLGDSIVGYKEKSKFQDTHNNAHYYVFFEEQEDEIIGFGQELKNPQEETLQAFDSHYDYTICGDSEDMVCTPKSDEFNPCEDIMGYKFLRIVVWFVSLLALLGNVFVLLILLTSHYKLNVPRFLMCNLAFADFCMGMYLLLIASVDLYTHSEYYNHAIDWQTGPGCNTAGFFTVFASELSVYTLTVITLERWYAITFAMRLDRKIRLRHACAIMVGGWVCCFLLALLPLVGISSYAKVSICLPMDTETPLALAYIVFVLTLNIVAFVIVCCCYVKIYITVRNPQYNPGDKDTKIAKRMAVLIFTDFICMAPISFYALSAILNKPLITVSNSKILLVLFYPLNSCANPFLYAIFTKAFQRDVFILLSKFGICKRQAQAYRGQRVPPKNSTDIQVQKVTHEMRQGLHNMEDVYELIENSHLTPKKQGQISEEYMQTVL
#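 TSHR-expressing cells, 200/well, pre-treated with compound, then stimulated with EC80 TSH (4nM final) for 2 hours at 37 deg C. cAMP measured by competitive HTRF: anti-cAMP cryptate antibody in lysis buffer plus cAMP-d2, read after 30 minutes at room temperature.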
# An asterisk follows results filed as active; ? = inconclusive; · = no result given; [ ] = dose if it differs, or a comment. A selection: hits, their analogues and other compounds. The true share with any hit is near 7.5%. Unless noted, calls follow the shape of the dose curve; as a rule, active = well fitted curve in the direction sought with a large enough effect; inconclusive = small, poorly fitted or top-dose-only effect, or another doubt; inactive = no such curve, though single readings can be large; an effect the other way counts as inactive or inconclusive. Unless noted, % is scaled to controls: 0 for no effect and ±100 for the full control effect.
SMILES,Gal4-VP16 FLuc,RORgamma inh,ELG1 repair inh,B2AR arrestin,TSHR antagonist
COc1ccc(NC(=S)N(Cc2ccccn2)Cc2ccccc2Cl)cc1,-14.8%[10 µM],5.62µM*,?,3.0%,-1.2
NNC(=O)c1[nH]c2ccc([N+](=O)[O-])cc2c1-c1ccccc1,-5.3%,-20.1%,?,-0.6%,-1.8
COc1ccc(-c2cn(CCO)nc2-c2ccc(OC)cc2)cc1,6.7%,14.6%,-2.7%,-0.4%,-6.1
ClC(Cl)(Cl)c1nc2ccccc2n2nncc12,-0.7%,?,?,-0.1%,30.1
Cc1ccc(SC/C(O)=C(\C#N)c2nc3ccccc3n2C)cc1,6.31µM*,7.94µM*,?,-0.1%,-5.1
CC(C)C(=O)NC(=S)Nc1ccccn1,?,12.6µM*,4.2%,0.1%,-1.9
CCN(C(=O)c1ccc(C(C)(C)C)cc1)c1nnc(Cn2nnc3ccccc32)s1,5.62µM*,?,4.11µM*,-0.6%,?
COc1ccc(-c2c[n+]3c(n2-c2ccc(C)cc2)CCCCC3)cc1,11.2µM*,-61.3%,0.92µM*,-0.4%,-13.6
Cc1nn(C)cc1-c1n[nH]c(=S)n1-c1ccc(Cl)cc1,-4.1%,?,-8.8%,-0.6%,-2.9
CC(C)(C)c1ccc(Cn2c(=O)cnc3ccccc32)cc1,?,22.4µM*,-10.6%,-0.8%,8.7
Cc1ccc(C(=O)NNC(=O)c2cc(C)nc3ccccc23)cc1,·,·,5.8%,0.2%,-0.7
COc1cccc(/C=N/NC(=O)CSc2nnc(C)n2-c2ccccc2)c1O,20µM*,7.08µM*,-15.4%,-1.0%,8.4
CC(=O)Nc1ccc(S(=O)(=O)n2cnc3cc(C)c(C)cc32)cc1,11.2µM*,2.9%,?,0.2%,-3.2
CSc1nc(N)nc2c1ncn2CC(=O)NCc1ccc2[nH]ccc2c1,·,·,23.1µM*,-0.5%,1.8
Cc1nn(C)c(Cl)c1CN1CCCC(C(=O)Nc2cccc(-n3cccn3)c2)C1 (centres undefined),-1.7%,-0.3%,16.4µM*,-0.6%,-3.2
COc1cc2c(cc1OC)C(C)N(C(=O)Cn1ncc3c1-c1cc(C)ccc1OC3)CC2 (centres undefined),0.8%,-15.9%,18.4µM*,13.9%,-8.2
COc1ccc(C(C)NC(=S)NCc2ccc(F)cc2)cc1OC (centres undefined),?,12.6µM*,-4.3%,-0.1%,-4.6
O=C(Nc1ccc(Cl)cc1)Nc1cc([N+](=O)[O-])ccc1F,?,?,13µM*,0.3%,0.7
CCN(CC)c1ccc(S(=O)(=O)N2CCOCC2)cc1NC(=O)CN1CCc2ccccc2C1,-17.1%[10 µM],3.16µM*,?,0.1%,-0.3
CCNc1ncc2nc(C)c(=O)n(CCc3ccccc3)c2n1,-3.5%,-22.5%,·,·,·
O=C(NC1CCCCC1)C(c1cccs1)N(C(=O)c1ccccn1)c1ccccc1 (centres undefined),-10.6%,29.2%,?,-0.7%,-13.5
Cc1cccc(NCC(=O)NNC(=S)Nc2ccccc2)c1,?,11.2µM*,10.0%,-0.3%,5.7
O=C(COc1ccc(Br)cc1)NCCN1CCCC1,-4.4%,-8.5%,?,-0.3%,1.3
COC(=O)c1cccc(NC(=O)c2ccc3c(c2)C(=O)N(CC2CCCO2)C3=O)c1 (centres undefined),-1.6%,26.9%,-21.1%,0.0%,-7.3
CC1CCCC(NC(=O)COC(=O)c2cc(=O)[nH]c3ccccc23)C1C (centres undefined),·,·,-3.0%,0.1%,-0.2
SMILES,Gal4-VP16 FLuc,RORgamma inh,ELG1 repair inh,B2AR arrestin,TSHR antagonist
C[C@@H]1/C=C\CC(=O)OC[C@H]2O[C@@H](C=C[C@@H]2O)[C@H](C)/C=C\CC(=O)OC1,-6.9%[10 µM],-14.0%[10 µM],·,·,·
Cc1cnc(CNc2cc(-c3ccc(C(=O)N(C)C)cc3)ncn2)cn1,2.0%,28.4%,·,·,·
CCOC(=O)C1=C(c2ccccc2)c2ccc(OC)cc2N(S(=O)(=O)C(F)(F)F)C1C(=O)OCC (centres undefined),3.1%[40.7 µM],6.6%[40.7 µM],14.6µM*,-0.9%,29.8
Cc1ccc(-c2nnc(SCc3nc4ccccc4[nH]3)n2Cc2ccco2)cc1,?,11.2µM*,?,0.9%,6.3
Cc1ccc(C(=O)NCC(=O)OC(C)C(=O)NC2CCCc3ccccc32)cc1 (centres undefined),·,·,12.2%,0.0%,-2.4
COc1ccc2nc(NC(=O)c3ccc([N+](=O)[O-])o3)sc2c1,11.2µM*,?,?,0.3%,1.7
O=C(NC(=S)Nc1ccc(CN2CCOCC2)cc1)c1ccc(-c2cccc(Cl)c2)o1,14.1µM*,3.16µM*,?,5.4%,-19.5
COc1ccc([C@H]2CC(=O)C=C(c3cccc(OC)c3OC)C2)cc1OC,·,·,9.2µM*,0.0%,-37.7
Cc1ccc(C)c(NC2=NS(=O)(=O)c3ccccc32)c1,1.9%,-7.6%,-11.2%,0.4%,-11.0
CSCC[C@H](NC(=O)N1CCn2c1nc1ccccc12)C(=O)N1CCCCC1,-0.1%,-34.5%,10.2%,-0.1%,3.3
O=C(Nc1ccc(NC(=O)c2ccco2)nc1)c1cccc(F)c1,-9.6%,-6.8%,?,-0.9%,-4.6
COc1ccc(Oc2ncc3nc(C)c(=O)n(Cc4cccc(OC)c4)c3n2)cc1,-2.6%,-8.9%,·,·,·
NC(=O)c1ccc2nc(NC(=O)c3ccc(N)cc3)sc2c1,-14.1%,12.1%,?,0.4%,-7.3
COc1ccc(NC(=O)c2cc(S(=O)(=O)N3CCOCC3)ccc2C)cc1S(=O)(=O)N1CCOCC1,·,·,?,-0.3%,-5.1
CCN(CC)CC(=O)Nc1ccc(/C(C)=N/NC2=NCCN2)cc1,4.6%,-6.8%,9.0%,0.0%,3.1
O=C(CC(Nc1ccc(Cl)cc1Cl)C(=O)O)c1ccccc1 (centres undefined),?,12.6µM*,?,0.1%,-4.5
CC(C)C[C@@H](CC(=O)N[C@@H](CCC(=O)O)CC(=O)O)NC(=O)[C@@H]1CNCC[C@H]1NC(=O)C[C@@H](NC(=O)C[C@H](Cc1ccccc1)NC(=O)[C@@H]1CNCC[C@H]1N)C(C)C,2.0%,21.7%,·,·,·
COc1ccc(S(=O)(=O)Nc2cc(Sc3ncn[nH]3)c(O)c3ccccc23)cc1,7.08µM*,5.01µM*,23.1µM*,-0.3%,-22.0
O=C(Nc1ccccc1N1CCOCC1)c1cc(-c2ccncc2)nc2ccccc12,-2.5%[10 µM],3.4%,14.6µM*,-0.3%,-13.0
COc1cc(OC)cc(C(=O)NC(=S)NNC(=O)[C@H]2C[C@@H]2c2ccccc2)c1,?,14.1µM*,-24.1%,-1.1%,15.6
COC(=O)c1nc(NNC(=O)c2ccccc2)sc1-c1ccccc1,-26.1%,14.1µM*,?,-0.4%,-0.6
CC(C)Cn1c2c(c(=O)[nH]c1=O)C(C(F)(F)F)(C(F)(F)F)N=C(CCC1CCCCC1)N2,11.2µM*,?,4.0%,-0.9%,-5.1
O=C(Nc1ccc(S(=O)(=O)N2CCCCC2)cc1)c1ccncc1,1.8%,-12.6%,?,-0.2%,-13.4
C=CCSc1nsc(NC(=O)Nc2ccc(F)cc2)n1,3.55µM*,?,?,-1.1%,-81.8*
